Sfp inh = blocks B. subtilis Sfp PPTase activity | Q9F4F7 | Biochemical Sfp PPTase activity, qHTS | Potency, µM, actives largely listed as inhibitors | 310,000 compounds, 3.5% hits | AID 1490;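 also: the enzyme is Sfp with the accession as filed and its product quenches rhodamine fluorescence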
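Fluorescence-quenching assay: 15 nM Sfp-PPTase preincubated 15 min at room temperature with compound, then 5 uM rhodamine-CoA and 12.5 uM BHQ-2-labelled YbbR peptide added. Fluorescence (ex 525/em 598 nm) read at start and after 30 min; difference gives rate.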
TrxR1 substrate = is turned over as a substrate by rat TrxR1; O89049; purified TrxR1 substrate turnover, NADPH consumption readout; Potency, µM (titrated, usually from 114 µM); 390,000 compounds, 0.01% hits; AID 588456; also: nearly all actives have a fitted effect of over 50% in size
Target sequence (O89049 whole entry, looked up): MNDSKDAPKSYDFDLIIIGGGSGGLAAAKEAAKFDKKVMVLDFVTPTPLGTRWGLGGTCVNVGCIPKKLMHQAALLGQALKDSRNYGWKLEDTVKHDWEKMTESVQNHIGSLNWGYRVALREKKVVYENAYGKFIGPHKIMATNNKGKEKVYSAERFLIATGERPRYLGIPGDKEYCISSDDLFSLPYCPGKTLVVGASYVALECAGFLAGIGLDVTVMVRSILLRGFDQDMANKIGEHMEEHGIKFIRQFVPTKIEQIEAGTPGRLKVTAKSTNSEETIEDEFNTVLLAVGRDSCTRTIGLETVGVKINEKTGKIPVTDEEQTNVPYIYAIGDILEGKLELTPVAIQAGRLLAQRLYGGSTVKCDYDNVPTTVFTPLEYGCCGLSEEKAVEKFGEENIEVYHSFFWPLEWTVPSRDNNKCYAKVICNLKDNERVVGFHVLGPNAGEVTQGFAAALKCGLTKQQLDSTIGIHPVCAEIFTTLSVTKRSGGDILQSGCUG
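Rat TrxR1, dispensed at 90 nM, was prereduced with 400 uM NADPH (final) for 5 min at ~22 deg C, then incubated with compound 15 min before 400 uM selenite. A first-read NADPH fluorescence drop versus no-compound background flagged substrates.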
TrxR1 inh = blocks rat thioredoxin reductase 1; AID 588453; recombinant rTrxR1, NADPH fluorescence consumption, selenite substrate; O89049; 390,000 compounds, 1% hits; Potency, µM (titrated, usually from 114 µM), most hits filed as inhibitors; also: nearly all actives have a fitted effect of over 65% in size
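Rat TrxR1 (90 nM in the dispensed reagent) was pre-reduced with 400 uM NADPH for 5 min at room temperature, then incubated with compound for 15 min. After 400 uM selenite was added, NADPH fluorescence (Ex 340/Em 450 nm) was followed for 8 min.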
VDR inhibitor = vitamin D3 receptor (human) inhibition. P11473. Potency, µM, hits mostly inhibitors. AID 504847. 400,000 compounds, 0.93% hits. VDR-SRC2-3 peptide fluorescence polarization, 2 h
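After 23 nl compound addition and a short centrifugation, plates sat for 2 hours at ambient temperature; polarization of fluorescence then indicated loss of VDR binding to peptide SRC2-3.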
KAT2A inh = blocks human GCN5L2 histone acetyltransferase; GCN5L2 HAT assay, ThioGlo1 CoA-SH fluorescence; Potency, µM (doses to about 58.9 µM), hits mostly inhibitors; 390,000 compounds, 0.21% hits; AID 504327
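Compounds, pin-transferred from DMSO stocks, meet 20nM GCN5L2 for 15 min before the reaction begins with H3(1-25) peptide (75uM) and acetyl-CoA (70uM). Thiol-reactive ThioGlo1 reports CoA release over 20 min at room temperature.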
GLS inh = glutaminase GLS (human) inhibition. O94925. GLS enzymatic activity, qHTS titration. Potency, µM (doses to about 45.5 µM), hits mostly inhibitors. 410,000 compounds, 0.21% hits
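hKGA; 45 mM KH2PO4 pH 8.2 + 0.02% Tween-20; cpd via pin tool; 1 mM Gln soln; GluOx/HRP/Amplex Red; RT 30 min; fluor. t0 & final.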
Large screens that a line does not name were inactive; ! = not active in a repeat. An excerpt weighted towards active compounds, which were near 3.8% of everything screened. Calls follow the shape of the dose curve; as a rule, active = well fitted curve in the direction sought with a large enough effect; inconclusive = small, poorly fitted or top-dose-only effect, or another doubt; inactive = no such curve, though single readings can be large; an effect the other way counts as inactive or inconclusive.

CCOC(=O)c1oc2ccc(Cl)cc2c1NC(C)=O	none
Nc1nc2cc(S(=O)(=O)N3CCOCC3)ccc2o1	VDR inhibitor 39.8µM (no result: Sfp inh)
O=C1CSC(=S)N1N=Cc1c[nH]c2ccc(Br)cc12	none (no result: Sfp inh, TrxR1 substrate, TrxR1 inh, VDR inhibitor, KAT2A inh)
C=CCn1c(-c2cccnc2Cl)nc2ccccc21	none
N#Cc1ccccc1Sc1ccccc1C(=O)OCC(=O)N1CCN(C(=O)c2ccco2)CC1	none
N#CC1=C2SCN(c3ccccc3)CN2C(=O)CC1c1cccs1 (stereo not drawn)	Sfp inh 0.79µM, TrxR1 inh inconclusive, VDR inhibitor inconclusive, KAT2A inh inconclusive
CCOC(=O)C(C)Sc1nc(-c2ccccc2Cl)cc(-c2ccccc2)c1C#N (stereo not drawn)	none (no result: Sfp inh)
O=C(Nc1ccccc1)C1=C(c2ccccc2)S(=O)(=O)CCS1(=O)=O	Sfp inh 13µM, TrxR1 inh 0.22µM, VDR inhibitor 22µM
COc1cc2c(cc1OC)C(CC#N)=NC(C)(C)C2	Sfp inh 79.4µM
COC(=O)c1c(C)n(-c2ccc(OC)cc2)c2ccc(O)cc12	Sfp inh 45µM
COc1cc(/C=C2\CCC/C(=C\c3ccc(O)c(OC)c3)C2=O)ccc1O	TrxR1 inh inconclusive, VDR inhibitor 25µM!, KAT2A inh inconclusive
O=C(CCN1C(=O)/C(=C/c2cccs2)SC1=S)Nc1ccccn1	TrxR1 inh inconclusive
c1cc2c(cc1CN1CCN(C3CCCCCC3)CC1)OCO2	Sfp inh 56µM
CCCCN(C)c1c(C)nc2ccc(C(=O)NC3CCN(C)CC3)cn12	none (no result: Sfp inh, TrxR1 substrate, TrxR1 inh, VDR inhibitor, KAT2A inh)
CCCc1[nH][nH]c(=O)c1C(c1ccc(Br)cc1)C(C#N)C#N (stereo not drawn)	Sfp inh inconclusive, TrxR1 inh inconclusive, VDR inhibitor 79.4µM
C=CCOC(=O)C1=C(C)NC(SCC(=O)N(CC)CC)=C(C#N)C1c1ccco1 (stereo not drawn)	none
O=C(NC12CC3CC(CC(C3)C1)C2)c1cnccn1	GLS inh inconclusive
COc1cc(N)c(Cl)cc1C(=O)OCC(=O)NC1CCCC1	none
CCCCCOc1ccc(C(=O)OC(C)C(=O)NCc2ccco2)cc1 (stereo not drawn)	none
CCc1nc2ccc(C(=O)N3CCN(c4cc(C)ccc4C)CC3)cc2nc1CC	Sfp inh inconclusive
N#C/C(=C\c1ccc(N2CCOCC2)o1)c1ccccc1	Sfp inh 25µM, TrxR1 inh 3.5µM, KAT2A inh inconclusive
Cc1ccc(NC(=O)CN2C(=O)S/C(=C\c3cc(Cl)c(OCC(=O)O)c(Cl)c3)C2=O)cc1	Sfp inh 50µM, VDR inhibitor 71µM, GLS inh inconclusive
CCOc1ccc(NC(=O)c2nnn(CC(=O)Nc3ccccc3OC)c2N)cc1	KAT2A inh inconclusive
Oc1ccccc1C(=S)N1CCN(c2cccc(Cl)c2)CC1	Sfp inh 15.8µM, VDR inhibitor 89.1µM
COc1ccc2[nH]c(=O)c(CN(Cc3cccnc3)Cc3nnnn3CC3CCCO3)cc2c1 (stereo not drawn)	Sfp inh 79µM
CCc1ccccc1NC(=O)Cn1c(=O)n(-c2ccccc2)c(=O)c2oc3ccccc3c21	none (no result: Sfp inh)
Nc1cccc(-c2cc3ccccc3oc2=O)c1	none
O=c1oc(-c2ccc(O)c(O)c2)cc2cc(O)cc(O)c12	GLS inh 18µM (no result: Sfp inh)
COc1cc2ccccc2cc1C(=O)N1CCN(C)CC1	none
CCOc1cc([N+](=O)[O-])cc2c1C(=O)Nc1ccccc1O2	none
CC(C)OCCCN1C=C2C(=O)C(C)(OC(=O)C3CCCC3)C(=O)C=C2C=C1c1ccsc1 (stereo not drawn)	none (no result: TrxR1 substrate, TrxR1 inh, VDR inhibitor, KAT2A inh, GLS inh)
Oc1ccc(Br)cc1/C=N/n1c(-c2ccccc2)n[nH]c1=S	Sfp inh 56µM
CNc1ccc(Br)cc(C(=O)/C=C/c2cccc(OC)c2)c1=O	Sfp inh 20µM, TrxR1 inh 13µM, VDR inhibitor inconclusive
O=c1[nH]n(-c2ccc(Cl)cc2)c(=O)c(Cl)c1Cl	TrxR1 inh 22.4µM
COc1ccc(NC(=O)c2c(NC(=O)CCC(=O)O)sc(-c3ccccc3)c2C)cc1	Sfp inh 16µM, VDR inhibitor inconclusive
O=C(NC(=S)Nc1ccccc1[N+](=O)[O-])c1ccco1	Sfp inh 56µM
CC(=O)Nc1ccc(-c2nnn(CC(=O)Nc3ccc4c(c3)OCO4)n2)cc1Cl	none
Cc1sc(NC(=O)CSc2nnnn2C2CCCC2)c(C#N)c1C	none
CC(C)Oc1ccc(C(=O)Nc2ccc3c(c2)CCCN3C(=O)c2cccs2)cc1	none (no result: Sfp inh)
CC(C)(C)c1cc(NC(=O)CCl)n(-c2ccccc2)n1	TrxR1 inh inconclusive
CCc1ccc(C2C(C(=O)Nc3ccccc3)=C(C)Nc3nc(SCC(=O)c4ccc(C)cc4)nn32)cc1 (stereo not drawn)	none (no result: Sfp inh)
O=C1N/C(=C/c2ccc(Br)s2)C(=O)N1c1ccccc1	Sfp inh inconclusive
COCCn1c(SCC(=O)c2ccc3c(c2)OCCO3)nnc1C(C)C	Sfp inh inconclusive
O=c1c2c3c(sc2nc2n1CCCCC2)CCCCC3	none (no result: TrxR1 substrate, TrxR1 inh, VDR inhibitor, GLS inh)
C/C(=N\NS(=O)(=O)c1ccc(Cl)c([N+](=O)[O-])c1)c1ccc(C)o1	TrxR1 inh 40µM, VDR inhibitor inconclusive
COCCN1C(=O)C(CC(=O)Nc2ccc(C(=O)O)cc2)SC1=Nc1ccccc1 (stereo not drawn)	none
CCN(CC)S(=O)(=O)c1ccc(N=Nc2c(C)[nH]n(C(N)=S)c2=O)cc1	Sfp inh 79µM, TrxR1 inh inconclusive
C/C(CC(=O)NC12CC3CC(CC(C3)C1)C2)=N\NC(=O)c1cnccn1	Sfp inh 50.1µM, TrxR1 inh inconclusive
O=C(O)Cc1cccc(OCCCN(Cc2cccc(C(F)(F)F)c2Cl)CC(c2ccccc2)c2ccccc2)c1	Sfp inh 44.7µM, VDR inhibitor 39.8µM, KAT2A inh 11.2µM (no result: TrxR1 substrate, TrxR1 inh, GLS inh)
Cc1nn(-c2ccccc2)c2c1N(CCCC(=O)NCc1ccc(Cl)cc1)C(=O)CS2	none (no result: Sfp inh)
CN(Cc1ccco1)S(=O)(=O)c1nnc(NC(=O)c2ccccc2Cl)s1	TrxR1 inh 25µM!, VDR inhibitor inconclusive
COc1cccc(NC(=O)c2ccc(-c3ccccc3[N+](=O)[O-])o2)c1	Sfp inh 45µM, TrxR1 inh 16µM
Cc1cc(N)c2ccccc2[n+]1CCCCCCCCCC[n+]1c(C)cc(N)c2ccccc21	Sfp inh 4.47µM!
CCOC(=O)/C(=C\c1ccc([N+](=O)[O-])o1)NC(=O)c1ccccc1	TrxR1 inh 7.9µM
c1ccc(CNc2nc(-c3ccc4c(c3)OCO4)nc3ccccc23)cc1	VDR inhibitor 44.7µM, KAT2A inh inconclusive (no result: TrxR1 substrate, TrxR1 inh, GLS inh)
COc1ccc(CNC(=O)c2sc(=S)n(-c3ccccc3)c2N)cc1	Sfp inh 25µM
CCOCCCn1c(=S)[nH]c2cc(C(=O)NCCOC)ccc2c1=O	Sfp inh 79.4µM
CN(C)/[N+]([O-])=N/Oc1cc(ON=[N+]([O-])N2CCN(c3ncccn3)CC2)c([N+](=O)[O-])cc1[N+](=O)[O-]	Sfp inh 50.1µM, TrxR1 inh inconclusive (no result: KAT2A inh, GLS inh)
